We go through 45 compounds from PubChem BioAssay AID602440 (Sanford-Burnham Center for Chemical Genomics, 2012).

The campaign covered roughly 360,000 compounds. About 2,300 (0.64%) were called active. Rule as the data show it: active = inhibition mostly above about 40% (no sharp cut-off); inactive = mostly below about 27%. The full list was thinned out, with actives kept by preference.

For the experiment, the target named is Sentrin-specific protease 8 (Homo sapiens) (UniProt Q96LD8). Nature of the experiment: blockers of SENP8 deneddylase activity – biochemical, fluorescence, Nedd8 protein substrate, uHTS, primary screen (AID 602440). Conditions: recombinant SENP8, Nedd8 substrate fluorescence; at 20 µM; hits give high values.
Sentrin-specific protease 8 (Homo sapiens), sequence (Q96LD8 whole entry, looked up): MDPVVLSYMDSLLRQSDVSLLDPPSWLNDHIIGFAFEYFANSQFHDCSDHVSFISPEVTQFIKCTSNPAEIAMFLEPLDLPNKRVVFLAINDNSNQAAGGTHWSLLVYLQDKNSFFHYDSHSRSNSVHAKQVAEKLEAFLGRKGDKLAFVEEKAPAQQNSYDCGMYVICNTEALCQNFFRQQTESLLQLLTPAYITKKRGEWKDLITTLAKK
As a reminder, the inhibition is the change of the read-out against control, counted positive when it falls. In the case of `CC(Cc1ccccc1)NC=O` (stereo not given), the inhibition is 50.7% (active). The value for `COc1ccc(C(=O)C2CN(C)CC2C(=O)c2ccc(OC)cc2)cc1` (stereo not given) was 14.3% (inactive); that for `CC(=O)Nc1ccc(C(=O)C(Cc2ccccc2)N(C)C)cc1` (stereo not given) was -0.4% (inactive). Consider `CNP1(NC)=Nc2nn(-c3ccccc3)c(N)c2C(c2ccccc2)=N1`, for which the inhibition is 21.7% (inactive). For the compound `O=c1c2ccccc2nc(/C=C/c2ccco2)n1-c1ccccc1O`, the inhibition is -36.8% (inactive). Consider `O=C(O)C1CSC(c2cccnc2)N1` (stereo not given), for which the inhibition is 6.7% (inactive). The result for `O=c1[nH]c(=O)n(CCc2ccccc2)c(O)c1/C=N/N1CCOCC1` reads 11.3% (inactive); that for `CNC(=O)N(C)c1nnc(C(C)(C)C)s1`, 17.7% (inactive); that for `CN(C)C(=O)Oc1ccc2c(c1)O/C(=C\c1ccccc1)C2=O`, -9.7% (inactive). For `CC(Cc1ccccc1)NCCC(c1ccccc1)c1ccccc1` (stereo not given), the inhibition was 8.1% (inactive).

As for `CCN(CC)c1ccc([N+](=O)[O-])c2cccnc12`, the inhibition is 36.3% (inactive). The value for `COc1ccc(C(=O)CC2C(=O)N(C)C(=O)N(C)C2=O)cc1` was 42.5% (active). As to `CCOC(=O)[C@]12Cc3ccccc3[C@H]1N(C1CCCCC1)C(=O)c1cc(OC)ccc12`, the inhibition was -7.7% (inactive).

Turning to `CC(=CCOc1ccc2ccc(=O)oc2c1)C1=CC(=O)C(C)(C)O1`, the inhibition was -260% (inactive). As for `CCCCCCCCCCCCn1ccc(=N)cc1`, the inhibition is 26.2% (inactive). As for `C=Cn1ccnc1P(=S)(c1cc(N(CC)CC)ns1)c1nccn1C=C`, the inhibition is 1.5% (inactive). Take `COC(=O)C1=C(c2ccc(F)cc2OCc2ccccc2)C[C@@H]2CC[C@H]1N2C(=O)NCc1ccc(OC)c(OC)c1`: the inhibition was 14.1% (inactive). For the compound `C[C@]12CCCCC1=CC(=O)C1C2CC[C@@]2(C)C1C[C@@H](F)[C@@H]2O` (stereo not given in full), the inhibition is -0.8% (inactive). On to `COc1ccccc1N=Nc1c(O)[nH]c(=S)[nH]c1=O`, for which the inhibition is 49% (active). Consider `CC(C(=O)Nc1ccc(Cl)cc1Cl)N1CC=C(c2ccccc2)CC1` (stereo not given), for which the inhibition was 26.7% (inactive). On to `c1ccc(N2Cc3ccccc3-n3nncc3C2)nc1`, for which the inhibition is 14.6% (inactive). On to `O=C1NC(=O)N(c2ccccc2)C(=O)/C1=C/c1ccc([N+](=O)[O-])s1`, for which the inhibition was 64.6% (active).

Turning to `C=CC12CN(C)[C@@H]3C4CO[C@H](C[C@H]41)[C@]1(C(=O)Nc4ccccc41)[C@@H]32` (stereo not given in full), the inhibition was 40.4% (active). For the compound `COc1ccc2c(c1)[C@]13CCCCC1C(C2)N(C)CC3` (stereo not given in full), the inhibition is 2% (inactive). In the case of `CC(=O)OC1C2(CC3N4C(=O)C5(CO)SSC4(CC31O)C(=O)N5C)OC(C)C(C)(C)C2=O` (stereo not given), the inhibition is -4.6% (inactive). Take `CC1=C2C(=O)C3C(CC=C4CC(OC5OC(O)C(O)C(O)C5CO)CCC43C)C2CCC12OC1CC(C)CNC1C2C` (stereo not given): the inhibition is 41.4% (active). The result for `CCC(C)(O)C(=O)OC1C(=O)OC2CC3C(C)=CC(=O)C(O)C3(C)C3C4(O)OCC23C1C(C)C4O` (stereo not given) reads 15.7% (inactive); that for `CC(C)CN1CCN(Cc2ccccc2C(F)(F)F)CC1CCO` (stereo not given), -4% (inactive); that for `COC1C(O)C(C)OC(OC2CCC3(C=O)C(CCC4C3CCC3(C)C(C5=CC(=O)OC5)CCC43O)C2)C1O` (stereo not given), 66.8% (active). Turning to `CCN(CC)CCOC(=O)c1cc2cc(COC)ccc2o1`, the inhibition was 15.2% (inactive).

On to `Cc1ccc(Cn2c(C)c3cnn(CC(=O)N4CCC5(CC4)OCCO5)c(=O)c3c2C)cc1`, for which the inhibition is -29% (inactive). Regarding `c1cc2c(cc1[C@H]1OC[C@H]3[C@@H]1CO[C@@H]3c1ccc3c(c1)OCO3)OCO2`, the inhibition was 12.2% (inactive).

For the compound `COC(=O)C1=C(c2cc3ccccc3o2)C[C@@H]2CC[C@H]1N2C(=O)NC1CCCCC1`, the inhibition was 11.5% (inactive). As to `C[N+]12CN3CN(CN(C3)C1)C2`, the inhibition was 12.2% (inactive). For the compound `O=C1/C(=C\c2ccc3c(c2)OCO3)N2CCC1CC2`, the inhibition was 13.7% (inactive).

On to `CCOC(=O)CC(SP1(=S)OCC2(CCCCO2)C(C2CCCCO2)O1)C(=O)OCC` (stereo not given), for which the inhibition is 2.3% (inactive). The result for `CCOP(=O)(OCC)C(NC(=O)c1ccc(OC)cc1)C(Cl)(Cl)Cl` (stereo not given) reads 4.3% (inactive); that for `O=C(O)CCn1cc(C=C2C(=O)NC(=S)NC2=O)c(-c2cccc(Br)c2)n1`, 2.3% (inactive).

Regarding `CCOCCc1c(O)[nH]c(=S)[nH]c1=O`, the inhibition was 21.8% (inactive). Turning to `CN(c1ccccc1)c1ccc([N+](=O)[O-])c2nonc12`, the inhibition is 44.1% (active). The result for `CCOC(=O)CNC(=O)N1Cc2cc(N3CCCCC3)ccc2-n2nncc2C1` reads -24.7% (inactive). In the case of `c1cc2c(cc1C1OCC3C(c4ccc5c(c4)OCO5)OCC13)OCO2` (stereo not given), the inhibition was 62.3% (active). Regarding `N[C@@H](Cc1c[nH]c2ccccc12)c1nnc(SCc2c(F)cccc2Cl)o1`, the inhibition was 18% (inactive).

Turning to `C[C@]12CC[C@H](O)C[C@H]1CC[C@@H]1C2CC[C@]2(C)[C@@H](C3=CC(=O)OC3)[C@@H](O)C[C@]12O` (stereo not given in full), the inhibition is 15.3% (inactive). In the case of `O=C1N=c2ccccc2=C/C1=C\c1c(O)[nH]c(=S)[nH]c1=O`, the inhibition was -52.5% (inactive).
